Results on 10 compounds are retold here after PubChem BioAssay (NCI).

A short description of assay [1]: NCI Yeast Anticancer Drug Screen. Data for the rad50 strain (AID 155).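 Note: 0% = growth of vehicle-only cultures of the same strain.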 As to conditions: S. cerevisiae rad50 strain growth inhibition, stronger effect = higher value. In a few lines:
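Relative growth inhibition (compound vs vehicle) was measured in yeast with a defined repair-gene alteration.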

Assay [2] can be described thus: NCI Yeast Anticancer Drug Screen. Data for the mec2-1 strain (AID 157). As to conditions: S. cerevisiae mec2-1 strain, stronger effect = higher value. In a few lines:
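Compounds were applied to mec2-1 yeast cells. Their growth was then compared with that of vehicle-treated cultures to give growth inhibition.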

Assay [3] in a line: NCI Yeast Anticancer Drug Screen. Data for the sgs1 mgt1 strain (AID 161).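 Note: 0% = growth of cultures given vehicle only.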 As to conditions: S. cerevisiae sgs1 mgt1 strain, stronger effect = higher value. A digest of the protocol: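 This yeast growth screen uses a strain with defined DNA-repair lesions; compound-treated growth is compared with vehicle-treated growth.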
Assay [4] in a line: NCI Yeast Anticancer Drug Screen. Data for the cln2 rad14 strain (AID 165).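 Note: 0% = growth equal to vehicle treated cultures.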 As to conditions: S. cerevisiae cln2 rad14 strain, stronger effect = higher value. A digest of the protocol:
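Strain: cln2 rad14 yeast, altered in cell cycle control and DNA damage repair. Read-out: growth inhibition vs vehicle.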

A short description of assay [5]: NCI Yeast Anticancer Drug Screen. Data for the bub3 strain (AID 167). As to conditions: S. cerevisiae bub3 mutant strain, stronger effect = higher value. In a few lines: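 Screening used yeast with an engineered genetic alteration affecting cell cycle control. Compound-exposed cultures were compared with vehicle cultures, and reduced growth was taken as inhibition.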
Assay [6] can be described thus: NCI Yeast Anticancer Drug Screen. Data for the mlh1 rad18 strain (AID 175). As to conditions: S. cerevisiae mlh1 rad18 strain growth inhibition, stronger effect = higher value. A digest of the protocol: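 A repair-deficient yeast strain is exposed to test compound, and growth is scored relative to vehicle-treated controls.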
Where [7] appears, read: at 5.0 µM (retest, dose inferred, filed as 0.5).
The mark [8] stands for this setting: at 50.0 µM (retest, dose inferred, filed as 5.0).

About 79,000 compounds went through this panel and 15% of them were active in at least one assay; those are over-represented in the sample as a whole. A number with no mark means an inactive call. Active and inactive are the calls of the source. Cut-off read from the data, not from the text of the source: active = growth inhibition above about 70%; inactive = the rest.

As for `CCCOc1ccc(/C=N/NC(N)=S)cc1`, the growth inhibition in assay [1] (setting [7]) is 16%; in assay [1] (setting [8]), 73% (active); in assay [1] (at 50.0 µM) it was 42.1%; in assay [2] (setting [7]), 0%; in assay [2] (setting [8]), 50%; in assay [2] (at 50.0 µM), 59.5%. Moreover, the growth inhibition in assay [3] (setting [7]) was 16%; in assay [3] (setting [8]), 74% (active); in assay [3] (at 50.0 µM), 69.7%; in assay [4] (setting [7]), 7%; in assay [4] (setting [8]), 65%; in assay [4] (at 50.0 µM), 76.5% (active). Moreover, the growth inhibition in assay [5] (setting [7]) is -72%; in assay [5] (setting [8]) it was 70% (active); in assay [5] (at 50.0 µM), 63.7%; in assay [6] (setting [7]), 12%; in assay [6] (setting [8]), 75% (active); in assay [6] (at 50.0 µM), 67.3%.
Take `O=C1C/C(=C\c2ccccc2)C(=O)c2ccccc2N1`: the growth inhibition in assay [1] (setting [7]) is 0%; in assay [1] (setting [8]), 20%; in assay [1] (at 50.0 µM), 57.8%; in assay [2] (setting [7]), -3%; in assay [2] (setting [8]), 16%; in assay [2] (at 50.0 µM) it was 41.8%. The growth inhibition was -9% in assay [3] (setting [7]); 27% in assay [3] (setting [8]); 76% (active) in assay [3] (at 50.0 µM); 1% in assay [4] (setting [7]); 6% in assay [4] (setting [8]); 33.6% in assay [4] (at 50.0 µM). Also, the growth inhibition in assay [5] (setting [7]) is -23%; in assay [5] (setting [8]) it was 19%; in assay [5] (at 50.0 µM), 67%; in assay [6] (setting [7]), -18%; in assay [6] (setting [8]), 18%; in assay [6] (at 50.0 µM), 60.5%.
For `COC(=O)CCC(=O)NCCc1ccc2c([nH]c3ccccc32)c1C`, the growth inhibition was 12% in assay [1] (setting [7]); 5% in assay [1] (setting [8]); 55.6% in assay [1] (at 50.0 µM); 5% in assay [2] (setting [7]); -1% in assay [2] (setting [8]); 59.7% in assay [2] (at 50.0 µM). The growth inhibition is 4% in assay [3] (setting [7]); 11% in assay [3] (setting [8]); 71.2% (active) in assay [3] (at 50.0 µM); 5% in assay [4] (setting [7]); -7% in assay [4] (setting [8]); 93% (active) in assay [4] (at 50.0 µM). For the same compound, the growth inhibition in assay [5] (setting [7]) was 5%; in assay [5] (setting [8]) it was 4%; in assay [5] (at 50.0 µM), 63.5%; in assay [6] (setting [7]) it was 3%; in assay [6] (setting [8]), -2%; in assay [6] (at 50.0 µM), 91% (active).
For the compound `CCOc1ccc(/C=C2\NC(=S)N(/C=C3\C(=O)Oc4ccccc4C3=O)C2=O)cc1`, the growth inhibition was 77% (active) in assay [1] (setting [7]); 91% (active) in assay [1] (setting [8]); -16.1% in assay [1] (at 50.0 µM); 6% in assay [2] (setting [7]); 71% (active) in assay [2] (setting [8]); -28.6% in assay [2] (at 50.0 µM). For the same compound, the growth inhibition is -30% in assay [3] (setting [7]); 58% in assay [3] (setting [8]); 0.45% in assay [3] (at 50.0 µM); -14% in assay [4] (setting [7]); 70% (active) in assay [4] (setting [8]); -39.2% in assay [4] (at 50.0 µM). The growth inhibition in assay [5] (setting [7]) is -31%; in assay [5] (setting [8]), 76% (active); in assay [5] (at 50.0 µM) it was -23.9%; in assay [6] (setting [7]) it was 11%; in assay [6] (setting [8]), 94% (active); in assay [6] (at 50.0 µM) it was -8.6%.
For `CCCCCCCCCCCCc1ccc(S(=O)(=O)O)cc1.[Zn+2]`, the growth inhibition was -2% in assay [1] (setting [7]); 55% in assay [1] (setting [8]); 78.4% (active) in assay [1] (at 50.0 µM); 19% in assay [2] (setting [7]); 27% in assay [2] (setting [8]); 13.2% in assay [2] (at 50.0 µM). For the same compound, the growth inhibition in assay [3] (setting [7]) is -4%; in assay [3] (setting [8]), 59%; in assay [3] (at 50.0 µM) it was 75.3% (active); in assay [4] (setting [7]), 3%; in assay [4] (setting [8]) it was 38%; in assay [4] (at 50.0 µM), -49%. Besides, the growth inhibition is -8% in assay [5] (setting [7]); 35% in assay [5] (setting [8]); 6.15% in assay [5] (at 50.0 µM); -2% in assay [6] (setting [7]); 71% (active) in assay [6] (setting [8]); 30.1% in assay [6] (at 50.0 µM).
For the compound `O=S(=O)(CCNCCCCC1CCCCC1)SCCNCCCCC1CCCCC1`, the growth inhibition in assay [1] (setting [7]) is 48%; in assay [1] (setting [8]) it was 99% (active); in assay [1] (at 50.0 µM) it was 68.3%; in assay [2] (setting [7]) it was 3%; in assay [2] (setting [8]) it was 99% (active); in assay [2] (at 50.0 µM) it was 49.1%. In addition, the growth inhibition in assay [3] (setting [7]) is 70% (active); in assay [3] (setting [8]), 99% (active); in assay [3] (at 50.0 µM), 55.1%; in assay [4] (setting [7]), 10%; in assay [4] (setting [8]), 99% (active); in assay [4] (at 50.0 µM), 56.5%. Further, the growth inhibition is 16% in assay [5] (setting [7]); 99% (active) in assay [5] (setting [8]); 98.8% (active) in assay [5] (at 50.0 µM); 38% in assay [6] (setting [7]); 99% (active) in assay [6] (setting [8]); 47% in assay [6] (at 50.0 µM).
For `Cc1c[nH]c(=O)n(CC(=O)C2CCC3C4CCC5=CC(=O)CCC5(C)C4CCC23C)c1=O` (stereo not given), the growth inhibition in assay [1] (setting [7]) is 11%; in assay [1] (setting [8]), 30%; in assay [1] (at 50.0 µM) it was 48.2%; in assay [2] (setting [7]), 0%; in assay [2] (setting [8]), -11%; in assay [2] (at 50.0 µM), 43.6%. For the same compound, the growth inhibition was -1% in assay [3] (setting [7]); 26% in assay [3] (setting [8]); 47.4% in assay [3] (at 50.0 µM); -1% in assay [4] (setting [7]); 4% in assay [4] (setting [8]); 46.6% in assay [4] (at 50.0 µM). Moreover, the growth inhibition in assay [5] (setting [7]) is 0%; in assay [5] (setting [8]), 17%; in assay [5] (at 50.0 µM) it was 41.1%; in assay [6] (setting [7]), 1%; in assay [6] (setting [8]), 20%; in assay [6] (at 50.0 µM), 43.3%.
Turning to `CC1CN(CCCN2c3ccccc3Sc3ccc(Cl)cc32)C(C)(C)C1` (stereo not given), the growth inhibition was 1% in assay [1] (setting [7]); 99% (active) in assay [1] (setting [8]); 99.7% (active) in assay [1] (at 50.0 µM); 5% in assay [2] (setting [7]); 100% (active) in assay [2] (setting [8]); 99.8% (active) in assay [2] (at 50.0 µM). Also, the growth inhibition in assay [3] (setting [7]) is 17%; in assay [3] (setting [8]), 100% (active); in assay [3] (at 50.0 µM) it was 99.8% (active); in assay [4] (setting [7]) it was 10%; in assay [4] (setting [8]), 99% (active); in assay [4] (at 50.0 µM) it was 99.3% (active). Further, the growth inhibition in assay [5] (setting [7]) was 21%; in assay [5] (setting [8]) it was 100% (active); in assay [5] (at 50.0 µM), 99.3% (active); in assay [6] (setting [7]), 9%; in assay [6] (setting [8]) it was 99% (active); in assay [6] (at 50.0 µM) it was 99.8% (active).
As for `O=[N+]([O-])c1ccc(/C=c2\sc3scc(-c4ccc([N+](=O)[O-])cc4)[n+]3\c2=C/c2ccc([N+](=O)[O-])cc2)cc1`, the growth inhibition was 99% (active) in assay [1] (setting [7]); 99% (active) in assay [1] (setting [8]); 86.9% (active) in assay [1] (at 50.0 µM); 100% (active) in assay [2] (setting [7]); 99% (active) in assay [2] (setting [8]); 75.5% (active) in assay [2] (at 50.0 µM). Also, the growth inhibition in assay [3] (setting [7]) is 88% (active); in assay [3] (setting [8]), 99% (active); in assay [3] (at 50.0 µM), 97.5% (active); in assay [4] (setting [7]), 94% (active); in assay [4] (setting [8]), 99% (active); in assay [4] (at 50.0 µM), 69.3%. For the same compound, the growth inhibition in assay [5] (setting [7]) is 99% (active); in assay [5] (setting [8]), 99% (active); in assay [5] (at 50.0 µM), 54.1%; in assay [6] (setting [7]), 99% (active); in assay [6] (setting [8]) it was 99% (active); in assay [6] (at 50.0 µM), 94.6% (active).
`Nc1ncnc2c1c(-c1ccccc1)cn2-c1ccc(Br)cc1`: the growth inhibition in assay [1] (setting [7]) was 23%; in assay [1] (setting [8]), 38%; in assay [1] (at 50.0 µM), 43.1%; in assay [2] (setting [7]), 16%; in assay [2] (setting [8]) it was 43%; in assay [2] (at 50.0 µM), 21.7%. Moreover, the growth inhibition in assay [3] (setting [7]) was 47%; in assay [3] (setting [8]), 80% (active); in assay [3] (at 50.0 µM) it was 94% (active); in assay [4] (setting [7]), 13%; in assay [4] (setting [8]), 44%; in assay [4] (at 50.0 µM) it was 28.1%. Also, the growth inhibition is 3% in assay [5] (setting [7]); 37% in assay [5] (setting [8]); -1.8% in assay [5] (at 50.0 µM); 14% in assay [6] (setting [7]); 58% in assay [6] (setting [8]); 58.9% in assay [6] (at 50.0 µM).
